Data taken from the supplement of paper PMC10849652.
Of roughly 7,900 targets only a part is listed; those with a hit were picked by preference. About 0.6% of all pairs of compound and target were hits. A number with no mark means an inactive call.

How the values were obtained:
Assay in all cases: log2 fold change, soluble protein after heating vs DMSO (PISA); higher = thermal stabilisation; K562 cells, 10 uM, 30 min; active = over 0.2 and 3.5 SD of the protein, either way, in both replicates (recomputed)
saracatinib = compound: CN1CCN(CCOc2cc(OC3CCOCC3)c3c(Nc4c(Cl)ccc5c4OCO5)ncnc3c2)CC1 [saracatinib]
Summary of the method: (§1)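 Aliquots of K562 cells (2×10^6 cells/mL) treated with 10 μM compound for 30 min were heated for 3 min over 48°C-58°C. After pooling and extraction in PBS with 0.5% NP-40 at 4°C, soluble protein from a 21,000xg, 90 min spin was quantified by TMTpro 16plex LC-MS/MS with channel sums equalised. Thermal stability is expressed against control samples, from duplicates, as a log2 fold change.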

sotrastaurin = compound: CN1CCN(c2nc(C3=C(c4c[nH]c5ccccc45)C(=O)NC3=O)c3ccccc3n2)CC1 [sotrastaurin]
Summary of the method: as §1

alvocidib = compound: CN1CC[C@H](c2c(O)cc(O)c3c(=O)cc(-c4ccccc4Cl)oc23)[C@H](O)C1 [alvocidib]
Summary of the method: as §1

Tubastatin A = compound: CN1CCc2c(c3ccccc3n2Cc2ccc(C(=O)NO)cc2)C1 [Tubastatin A]
Summary of the method: as §1

[1] = compound: CNC(=O)C1=CC=CC=C1NC2=NC(=NC=C2Cl)NC3=C(C=C(C=C3)N4CCOCC4)OC
Summary of the method: as §1

defactinib = compound: CNC(=O)c1ccc(Nc2ncc(C(F)(F)F)c(NCc3nccnc3N(C)S(C)(=O)=O)n2)cc1 [defactinib]
Summary of the method: as §1

rucaparib = compound: CNCc1ccc(-c2[nH]c3cc(F)cc4c3c2CCNC4=O)cc1 [rucaparib]
Summary of the method: as §1

[2] = compound: CNc1nc(-c2ccc3c(N)n[nH]c3c2)cc(N2C[C@@H](C(=O)NC3CCCCC3)CC[C@H]2C)n1
Summary of the method: as §1

encorafenib = compound: COC(=O)N[C@@H](C)CNc1nccc(-c2cn(C(C)C)nc2-c2cc(Cl)cc(NS(C)(=O)=O)c2F)n1 [encorafenib]
Summary of the method: as §1

[3] = compound: COC(=O)[C@H](CCSC)NC(=O)C1=C(C=C(C=C1)NC[C@H](CS)N)C2=CC=CC=C2
Summary of the method: as §1

[4] = compound: COC1=CC=C(C=C1)CN2C=CC3=C2C=C(C=C3)C(=O)NO
Summary of the method: as §1

filanesib = compound: CON(C)C(=O)N1N=C(c2cc(F)ccc2F)S[C@@]1(CCCN)c1ccccc1 [filanesib]
Summary of the method: as §1

zotarolimus = compound: CO[C@H]1C[C@@H]2CC[C@@H](C)[C@@](O)(O2)C(=O)C(=O)N2CCCC[C@H]2C(=O)O[C@H]([C@H](C)C[C@@H]2CC[C@H](n3cnnn3)[C@H](OC)C2)CC(=O)[C@H](C)/C=C(\C)[C@@H](O)[C@@H](OC)C(=O)[C@H](C)C[C@H](C)/C=C/C=C/C=C/1C [zotarolimus]
Summary of the method: as §1

idasanutlin = compound: COc1cc(C(=O)O)ccc1NC(=O)[C@@H]1N[C@@H](CC(C)(C)C)[C@](C#N)(c2ccc(Cl)cc2F)[C@H]1c1cccc(Cl)c1F [idasanutlin]
Summary of the method: as §1

alisertib = compound: COc1cc(Nc2ncc3c(n2)-c2ccc(Cl)cc2C(c2c(F)cccc2OC)=NC3)ccc1C(=O)O [alisertib]
Summary of the method: as §1

[5] = compound: COc1cc2nc(-c3cc(F)ccc3O)nc(N[C@@H]3CNC[C@H]3C(C)(C)O)c2cc1OC
Summary of the method: as §1

gefitinib = compound: COc1cc2ncnc(Nc3ccc(F)c(Cl)c3)c2cc1OCCCN1CCOCC1 [gefitinib]
Summary of the method: as §1

[6] = compound: COc1cccc2cc(-c3nc([C@H]4CC[C@H](C(=O)O)CC4)n4ncnc(N)c34)[nH]c12
Summary of the method: as §1

lapatinib = compound: CS(=O)(=O)CCNCc1ccc(-c2ccc3ncnc(Nc4ccc(OCc5cccc(F)c5)c(Cl)c4)c3c2)o1 [lapatinib]
Summary of the method: as §1

pictilisib = compound: CS(=O)(=O)N1CCN(Cc2cc3nc(-c4cccc5[nH]ncc45)nc(N4CCOCC4)c3s2)CC1 [pictilisib]
Summary of the method: as §1

Chain of UniProt Q8TEQ6 (Q8TEQ6 whole entry, looked up): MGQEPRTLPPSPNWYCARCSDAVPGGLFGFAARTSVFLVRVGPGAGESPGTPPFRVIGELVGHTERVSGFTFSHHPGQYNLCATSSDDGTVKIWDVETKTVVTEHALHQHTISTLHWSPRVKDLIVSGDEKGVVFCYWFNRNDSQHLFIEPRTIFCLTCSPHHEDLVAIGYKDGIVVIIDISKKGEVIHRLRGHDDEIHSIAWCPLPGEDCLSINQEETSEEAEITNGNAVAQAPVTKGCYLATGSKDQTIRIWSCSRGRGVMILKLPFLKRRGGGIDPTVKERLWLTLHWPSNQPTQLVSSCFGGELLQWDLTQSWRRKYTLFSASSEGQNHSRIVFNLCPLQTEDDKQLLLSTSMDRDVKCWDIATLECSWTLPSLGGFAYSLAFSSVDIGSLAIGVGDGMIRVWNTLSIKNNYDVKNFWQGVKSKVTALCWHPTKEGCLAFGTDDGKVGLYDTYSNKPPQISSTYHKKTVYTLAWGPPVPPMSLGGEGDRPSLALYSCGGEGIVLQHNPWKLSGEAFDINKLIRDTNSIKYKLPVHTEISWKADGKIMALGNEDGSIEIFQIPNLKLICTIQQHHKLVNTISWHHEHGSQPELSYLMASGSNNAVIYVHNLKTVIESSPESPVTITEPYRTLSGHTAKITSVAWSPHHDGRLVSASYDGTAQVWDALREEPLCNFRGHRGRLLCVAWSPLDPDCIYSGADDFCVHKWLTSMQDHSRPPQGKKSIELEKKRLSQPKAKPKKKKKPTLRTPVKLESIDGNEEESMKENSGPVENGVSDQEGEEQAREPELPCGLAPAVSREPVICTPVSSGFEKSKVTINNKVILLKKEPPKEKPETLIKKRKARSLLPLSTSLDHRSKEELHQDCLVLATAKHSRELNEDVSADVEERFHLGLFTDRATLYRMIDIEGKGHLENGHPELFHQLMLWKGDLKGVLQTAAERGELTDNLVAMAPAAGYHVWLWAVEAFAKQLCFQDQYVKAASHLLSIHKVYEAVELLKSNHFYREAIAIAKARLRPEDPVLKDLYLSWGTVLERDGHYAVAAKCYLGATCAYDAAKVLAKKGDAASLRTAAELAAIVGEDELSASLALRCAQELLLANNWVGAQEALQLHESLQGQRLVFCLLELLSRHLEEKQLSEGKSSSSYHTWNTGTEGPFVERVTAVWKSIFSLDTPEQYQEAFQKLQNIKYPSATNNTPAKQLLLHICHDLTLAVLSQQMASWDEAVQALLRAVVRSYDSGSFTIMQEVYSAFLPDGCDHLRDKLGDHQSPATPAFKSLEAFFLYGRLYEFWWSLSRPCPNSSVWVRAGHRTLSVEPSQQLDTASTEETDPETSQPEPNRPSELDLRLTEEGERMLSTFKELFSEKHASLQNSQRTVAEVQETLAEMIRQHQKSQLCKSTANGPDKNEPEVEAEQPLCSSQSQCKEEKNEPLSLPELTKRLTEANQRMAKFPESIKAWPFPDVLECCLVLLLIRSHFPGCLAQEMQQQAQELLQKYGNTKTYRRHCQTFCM
Chain of UniProt Q13547 (Q13547 whole entry, looked up): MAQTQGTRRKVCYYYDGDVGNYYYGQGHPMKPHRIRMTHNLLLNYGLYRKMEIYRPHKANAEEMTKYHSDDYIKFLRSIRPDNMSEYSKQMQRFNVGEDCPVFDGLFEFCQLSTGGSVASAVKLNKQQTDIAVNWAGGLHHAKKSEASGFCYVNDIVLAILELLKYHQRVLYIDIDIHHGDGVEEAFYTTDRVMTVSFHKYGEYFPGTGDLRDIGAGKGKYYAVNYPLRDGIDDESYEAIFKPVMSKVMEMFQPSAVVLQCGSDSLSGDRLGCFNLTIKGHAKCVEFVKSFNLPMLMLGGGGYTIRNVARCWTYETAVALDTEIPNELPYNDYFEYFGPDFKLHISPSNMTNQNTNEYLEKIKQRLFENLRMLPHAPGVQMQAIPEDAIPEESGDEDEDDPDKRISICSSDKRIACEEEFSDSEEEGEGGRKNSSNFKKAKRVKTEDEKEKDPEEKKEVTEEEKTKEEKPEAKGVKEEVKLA
Chain of UniProt Q9BTY2 (Q9BTY2 whole entry, looked up): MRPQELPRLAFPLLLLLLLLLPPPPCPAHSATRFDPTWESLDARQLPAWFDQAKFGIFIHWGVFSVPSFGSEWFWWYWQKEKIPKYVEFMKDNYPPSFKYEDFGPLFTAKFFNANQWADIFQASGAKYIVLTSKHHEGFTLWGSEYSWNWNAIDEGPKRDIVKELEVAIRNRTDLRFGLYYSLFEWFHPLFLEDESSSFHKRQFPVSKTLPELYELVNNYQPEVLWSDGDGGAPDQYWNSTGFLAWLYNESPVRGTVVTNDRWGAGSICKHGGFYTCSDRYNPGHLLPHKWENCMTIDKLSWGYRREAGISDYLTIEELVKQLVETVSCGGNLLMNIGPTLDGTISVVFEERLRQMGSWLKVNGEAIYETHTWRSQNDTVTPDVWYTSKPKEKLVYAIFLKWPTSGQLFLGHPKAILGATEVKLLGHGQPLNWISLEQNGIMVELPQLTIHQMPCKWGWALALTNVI
Chain of UniProt Q8N2G8 (Q8N2G8 whole entry, looked up): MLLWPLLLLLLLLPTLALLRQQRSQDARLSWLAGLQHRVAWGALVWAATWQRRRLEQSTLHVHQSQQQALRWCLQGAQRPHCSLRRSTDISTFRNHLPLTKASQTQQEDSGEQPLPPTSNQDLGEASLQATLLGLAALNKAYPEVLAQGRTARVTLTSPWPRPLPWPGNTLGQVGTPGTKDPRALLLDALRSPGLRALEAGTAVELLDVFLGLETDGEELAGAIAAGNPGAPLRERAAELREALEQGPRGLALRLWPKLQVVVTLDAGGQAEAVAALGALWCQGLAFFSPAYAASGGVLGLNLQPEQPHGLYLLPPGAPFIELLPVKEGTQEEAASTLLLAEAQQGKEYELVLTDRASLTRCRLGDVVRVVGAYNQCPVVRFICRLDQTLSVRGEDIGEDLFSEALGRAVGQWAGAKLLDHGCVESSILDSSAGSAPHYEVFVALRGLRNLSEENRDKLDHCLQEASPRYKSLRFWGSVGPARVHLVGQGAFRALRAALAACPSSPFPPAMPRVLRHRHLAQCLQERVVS
Chain of UniProt Q9UBN7 (Q9UBN7 whole entry, looked up): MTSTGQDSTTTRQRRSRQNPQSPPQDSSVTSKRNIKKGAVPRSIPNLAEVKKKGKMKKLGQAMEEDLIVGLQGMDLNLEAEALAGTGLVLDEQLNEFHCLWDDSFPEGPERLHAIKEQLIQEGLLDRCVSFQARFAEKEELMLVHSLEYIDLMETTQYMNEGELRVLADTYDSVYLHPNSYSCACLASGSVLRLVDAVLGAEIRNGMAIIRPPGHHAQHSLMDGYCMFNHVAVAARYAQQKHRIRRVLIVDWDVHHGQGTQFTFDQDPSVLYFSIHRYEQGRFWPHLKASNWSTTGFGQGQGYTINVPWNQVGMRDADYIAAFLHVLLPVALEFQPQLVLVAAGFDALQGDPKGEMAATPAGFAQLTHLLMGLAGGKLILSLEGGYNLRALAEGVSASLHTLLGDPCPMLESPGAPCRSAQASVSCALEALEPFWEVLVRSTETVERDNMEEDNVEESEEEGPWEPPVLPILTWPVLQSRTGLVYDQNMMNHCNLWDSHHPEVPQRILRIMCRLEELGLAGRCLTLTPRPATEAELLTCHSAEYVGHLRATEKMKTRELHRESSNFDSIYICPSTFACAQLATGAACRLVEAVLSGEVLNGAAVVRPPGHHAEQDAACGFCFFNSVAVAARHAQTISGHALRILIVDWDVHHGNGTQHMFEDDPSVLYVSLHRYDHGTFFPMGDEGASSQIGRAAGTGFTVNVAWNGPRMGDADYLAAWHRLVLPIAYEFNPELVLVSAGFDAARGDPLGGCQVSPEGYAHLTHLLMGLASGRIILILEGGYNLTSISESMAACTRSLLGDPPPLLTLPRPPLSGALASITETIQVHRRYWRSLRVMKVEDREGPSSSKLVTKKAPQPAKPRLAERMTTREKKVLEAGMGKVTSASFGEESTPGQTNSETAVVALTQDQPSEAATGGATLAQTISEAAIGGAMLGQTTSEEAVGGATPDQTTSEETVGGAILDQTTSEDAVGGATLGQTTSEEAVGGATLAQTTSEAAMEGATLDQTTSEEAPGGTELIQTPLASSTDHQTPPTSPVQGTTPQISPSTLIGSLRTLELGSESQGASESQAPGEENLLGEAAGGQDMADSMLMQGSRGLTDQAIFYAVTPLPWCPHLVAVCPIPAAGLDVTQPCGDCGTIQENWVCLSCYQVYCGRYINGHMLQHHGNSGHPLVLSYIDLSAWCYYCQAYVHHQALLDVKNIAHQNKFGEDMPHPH
Chain of UniProt Q96JB3 (Q96JB3 whole entry, looked up): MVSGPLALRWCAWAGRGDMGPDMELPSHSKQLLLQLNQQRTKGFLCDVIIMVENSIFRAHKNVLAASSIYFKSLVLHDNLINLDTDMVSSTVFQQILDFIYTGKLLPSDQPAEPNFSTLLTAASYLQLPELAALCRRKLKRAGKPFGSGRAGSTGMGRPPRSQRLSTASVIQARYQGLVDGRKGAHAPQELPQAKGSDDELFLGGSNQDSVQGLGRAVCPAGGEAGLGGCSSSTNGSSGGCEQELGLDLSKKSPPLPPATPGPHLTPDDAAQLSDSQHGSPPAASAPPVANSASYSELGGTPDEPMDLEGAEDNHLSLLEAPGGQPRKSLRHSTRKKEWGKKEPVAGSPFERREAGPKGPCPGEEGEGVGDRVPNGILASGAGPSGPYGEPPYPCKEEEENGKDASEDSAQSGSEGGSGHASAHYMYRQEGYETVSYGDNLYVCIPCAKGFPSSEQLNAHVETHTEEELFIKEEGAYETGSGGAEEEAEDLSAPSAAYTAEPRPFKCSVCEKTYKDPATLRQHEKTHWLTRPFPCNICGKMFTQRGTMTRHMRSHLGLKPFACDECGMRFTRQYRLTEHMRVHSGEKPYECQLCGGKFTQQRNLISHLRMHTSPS
Chain of UniProt Q9Y248 (Q9Y248 whole entry, looked up): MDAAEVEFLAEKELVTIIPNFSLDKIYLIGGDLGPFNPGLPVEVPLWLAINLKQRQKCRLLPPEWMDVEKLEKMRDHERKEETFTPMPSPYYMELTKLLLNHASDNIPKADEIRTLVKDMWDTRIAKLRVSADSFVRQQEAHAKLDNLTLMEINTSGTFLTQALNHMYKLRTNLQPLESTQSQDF

Target | log2 fold change (saracatinib) | log2 fold change (sotrastaurin) | log2 fold change (alvocidib) | log2 fold change (Tubastatin A) | log2 fold change [1] | log2 fold change (defactinib) | log2 fold change (rucaparib) | log2 fold change [2] | log2 fold change (encorafenib) | log2 fold change [3] | log2 fold change [4] | log2 fold change (filanesib) | log2 fold change (zotarolimus) | log2 fold change (idasanutlin) | log2 fold change (alisertib) | log2 fold change [5] | log2 fold change (gefitinib) | log2 fold change [6] | log2 fold change (lapatinib) | log2 fold change (pictilisib)
HDAC2 (UniProt Q92769) | -0.001 | -0.02 | -0.091 | 0.907 (active) | -0.113 | -0.035 | -0.006 | -0.015 | -0.046 | -0.006 | -0.144 | 0.029 | 0.008 | 0.008 | -0.041 | 0 | 0.007 | 0.017 | 0.063 | 0.024
GHDC (UniProt Q8N2G8) | 0.003 | 0.085 | -0.029 | -0.032 | 0.014 | -0.033 | 0.006 | -0.007 | 0.001 | 0.02 | -0.026 | -0.127 | 0.021 | 0.061 | -0.057 | -0.13 | 0.037 | 0.087 | 0.042 | 0.042
GEMIN5 (UniProt Q8TEQ6) | -0.014 | -0.035 | -0.192 | -0.053 | -0.02 | -0.216 (active) | 0.026 | 0.025 | 0.061 | -0.019 | 0.017 | 0.037 | 0.039 | -0.024 | -0.041 | -0.235 (active) | 0.013 | -0.035 | 0.015 | -0.021
GINS2 (UniProt Q9Y248) | -0.078 | -0.17 | -0.181 | 0.076 | 0.025 | -0.067 | -0.005 | 0.203 | 0.017 | 0.057 | 0.057 | -0.021 | 0.29 | – | -0.069 | 0.025 | 0.035 | -0.089 | -0.026 | -0.119
FUCA1 (UniProt P04066) | 0.038 | -0.048 | 0.059 | -0.035 | -0.015 | -0.032 | -0.186 | 0.023 | 0 | 0.014 | -0.014 | -0.057 | -0.025 | -0.044 | -0.004 | -0.113 | 0.003 | 0.1 | 0.047 | 0
HDAC6 (UniProt Q9UBN7) | -0.067 | -0.013 | -0.009 | 1.01 (active) | -0.037 | -0.028 | -0.028 | 0.09 | -0.135 | -0.014 | 0.676 (active) | 0.006 | 0.008 | -0.055 | -0.097 | 0.028 | 0.043 | -0.027 | 0.016 | 0.062
GAB2 (UniProt Q9UQC2) | -0.164 | 0.029 | -0.053 | -0.024 | -0.575 | -0.194 | 0.162 | -0.137 | -0.023 | 0.116 | 0.044 | -0.053 | -0.145 | 0.084 | 0.007 | -0.526 | – | -0.236 | 0.033 | -0.348
GTF2E2 (UniProt P29084) | -0.103 | -0.163 | -0.023 | 0.054 | 0.056 | -0.085 | 0.03 | 0.025 | 0.145 | -0.035 | -0.014 | 0.034 | 0.027 | -0.03 | -0.027 | 0 | 0.009 | -0.056 | 0.022 | 0.031
FUCA2 (UniProt Q9BTY2) | -0.013 | -0.021 | -0.003 | -0.026 | 0.028 | -0.045 | -0.139 | 0.003 | 0.012 | 0.038 | -0.094 | 0.002 | -0.019 | 0.177 | -0.044 | 0.011 | -0.013 | 0.045 | 0.025 | 0.011
GNS (UniProt P15586) | 0.014 | 0.041 | -0.022 | -0.012 | -0.007 | -0.011 | 0 | -0.034 | 0.009 | -0.009 | -0.014 | -0.041 | -0.05 | -0.002 | -0.034 | -0.011 | 0.017 | 0.039 | -0.024 | 0.014
HMOX2 (UniProt P30519) | -0.071 | -0.04 | -0.06 | 0.004 | 0.03 | -0.049 | 0.036 | 0.15 | 0.081 | -0.038 | 0.444 (active) | 0.085 | 0.027 | 0.148 | -0.03 | 0.036 | 0.006 | -0.041 | -0.045 | -0.04
HDAC1 (UniProt Q13547) | -0.004 | -0.026 | -0.137 | 1.52 (active) | -0.163 | -0.15 | 0.023 | 0.04 | -0.046 | -0.062 | – | 0.059 | -0.019 | -0.023 | 0.031 | 0 | 0.025 | 0.024 | 0.141 | 0.06
GDI1 (UniProt P31150) | 0.017 | 0.012 | -0.067 | -0.025 | 0.012 | -0.046 | -0.042 | -0.015 | 0.006 | 0.009 | -0.073 | -0.043 | 0.01 | -0.056 | -0.067 | 0.045 | -0.011 | 0.037 | -0.032 | -0.006
H2AFX (UniProt P16104) | -0.123 | 0.081 | 0.249 | 0.025 | -0.003 | 0.53 | 0.347 | 0.089 | -0.013 | 0.233 | -0.06 | 0.393 | -0.3 | 0.484 | -0.007 | -0.136 | 0.049 | -0.361 | 0.054 | -0.215
HIC2 (UniProt Q96JB3) | -0.152 | -0.236 | 0.033 | -0.034 | -0.011 | -0.008 | 0.142 | -0.019 | 0.045 | 0.089 | -0.067 | 0.226 | -0.012 | 0.238 | -0.057 | -0.386 | -0.073 | -0.066 | 0.207 | -0.052
FUT8 (UniProt Q9BYC5) | -0.095 | -0.049 | 0.055 | 0.02 | 0.023 | 0.049 | -0.037 | 0.017 | 0.018 | 0.506 (active) | -0.156 | -0.043 | -0.019 | -0.066 | 0.022 | – | 0.084 | -0.03 | – | -0.032
